The campaign covered roughly 1,200 compounds. About 170 (14%) were called active. No rule for the calls is given here. Only a sample is shown. Potency and affinity values are given separately.
Experiment: twin-arginine translocation blockade, bacterial reporter – cherry-pick, set 2, plate reader, dose response (AID 504941)
Settings: E. coli Tat transport reporter; series mostly up to 38 µM; activity change, negative = inhibition: at the top concentration

Activity change, negative = inhibition, inactive:
COc1ccc(OC)c(NC(=O)NCc2cccnc2)c1 6.95%
CN(CC(=O)NCCN1CCOCC1)S(=O)(=O)c1ccc(Cl)cc1 0.713%
Cc1cc(=O)[nH]c(Sc2c(-c3ccccc3)c3ccccc3[nH]c2=O)n1 2.85%
CN1CCN(c2cc3c(cc2F)c(=O)c(C(=O)O)cn3CCF)CC1 -97.2%
CC(C(=O)NC1CCCC1)N1CCN(S(=O)(=O)c2ccc(C(C)(C)C)cc2)CC1 (stereo unspecified) -20.3%
Cc1ccc(S(=O)(=O)N2CCC(C(=O)Nc3nnc(C)s3)CC2)cc1 0.142%
O=C(CCSc1nnc(-c2ccco2)o1)N1CCOCC1 -14.4%
CCc1ccc(-c2cc(C(=O)Nc3ccc(S(=O)(=O)NC(C)=O)cc3)c3ccccc3n2)cc1 -2.02%
CC(=O)c1ccc(NC(=O)C2CCCN2S(=O)(=O)c2cccc3cccnc23)cc1 (stereo unspecified) 16.2%
CN(c1ccccc1)S(=O)(=O)c1cccc(NC(=O)CN2C(=O)NC3(CCCC3)C2=O)c1 -4.76%
CC1(C)C2CCC1(C)C(NC(=O)/C=C/c1ccccc1)C2 (stereo unspecified) 3.31%
COc1ccc(Nc2nc3ccccc3nc2-n2nc(C)cc2C)cc1 13.7%
COc1ccccc1NC(=S)NC(=O)C(C)C 23.3%
COc1cc(NC(=O)C2CCCCC2)c(OC)cc1NC(=O)c1ccco1 -1.98%
Cc1ccc(-c2cc(C(F)F)n3ncc(C(=O)Nc4ccc(S(=O)(=O)Nc5ccccc5C)cc4)c3n2)cc1 -1.66%
Oc1c(Cl)cc(Cl)cc1C1Nc2ccccc2-n2cccc21 (stereo unspecified) -22.8%
O=C(c1cccnc1)C1CCCN(Cc2nc(Cc3ccccc3)no2)C1 (stereo unspecified) 2.5%
O=C(Nc1ccc2c(c1)OCCO2)C1CCCN(S(=O)(=O)c2cccnc2)C1 (stereo unspecified) 11.9%
CN1CCN(c2ccc(S(=O)(=O)N3CCCCC3)cc2NC(=O)c2cccc([N+](=O)[O-])c2)CC1 -5.17%
COc1c2ccoc2nc2c(OC)c(OC[C@@H](O)C(C)(C)O)ccc12 27.5%
Cc1ccnc(SCC(=O)c2cccs2)n1 -5.46%
CC(=O)c1cc(CN2CCN(C3CCCCC3)C(CCO)C2)cs1 (stereo unspecified) 5.91%
O=C1/C(=C/c2cccnc2)Oc2cc(OS(=O)(=O)c3ccccc3)ccc21 19.7%
COc1cccc(NC(=O)c2cccc(C(=O)Nc3cccc(OC)c3)n2)c1 -9.91%
Cc1ccc(S(=O)(=O)NC(C)(C)CSc2nnc(Nc3ccccc3)s2)cc1 -11.6%
CN1CCC(=NNC(=O)C(=O)Nc2cccc(Br)c2)CC1 25.9%
Cc1ccc(C)c(NC(=O)CN(C)C(=O)c2cccc(S(=O)(=O)N(C)C)c2)c1 8.53%
Cc1ncc(CN2CCN(CCC(C)C)C(CCO)C2)s1 (stereo unspecified) 8.33%
COc1ccc(C(=O)NC2(C(F)(F)F)C(=O)Nc3c2c(=O)[nH]c(=O)n3CCc2ccc(OC)c(OC)c2)cc1 (stereo unspecified) 0.11%
CC(C)OCC(O)CN1CCN(CC(O)COc2ccc3c(c2)OCO3)CC1 (stereo unspecified) 10.6%
CCCCN(C)C(=O)c1cc2cc([N+](=O)[O-])cc(OC)c2oc1=O 8.79%
Cc1cccc(N(CC(=O)NC2CCCC2)C(=O)CCCC(=O)Nc2ccccn2)c1 2.32%
CCCCn1c(N)c(N(CCOC)C(=O)COC(=O)C(C)Oc2ccc(Cl)cc2)c(=O)[nH]c1=O (stereo unspecified) 21%
O=C(Nc1nnc(S(=O)(=O)N2CCCCCC2)s1)c1ccccc1Br -23.6%
C=CCn1c(SCC(=O)NCc2ccc3c(c2)OCO3)nnc1-c1cccnc1 7.67%
COC(=O)C[C@H]1c2cc(F)cc(F)c2S(=O)(=O)N1C1CCN(Cc2ccccc2)CC1 1.35%
NC(=O)C1CCN(C(=O)CSc2nc3ccccc3o2)CC1 12.3%
NC(=O)C1CCN(C(=O)c2ccco2)CC1 -11.7%
O=C(CCSc1ccccc1)N1CCN(C(=O)c2ccco2)CC1 -12.1%
O=C(CCc1nc2cccnc2n1Cc1ccccc1)N1CCOCC1 0.529%
CN(Cc1ccccc1)c1ncnc2sccc12 1.04%
COC(=O)c1sccc1NC(=O)c1ccc2c(c1)OCO2 12.6%
Cc1ccccc1C(=O)N1CCC(C(=O)Nc2ccccc2Cl)CC1 18.5%
Cc1ccccc1C(=O)N1CCN(c2ccc(NC(=S)NC(=O)c3cccs3)cc2)CC1 17.9%
O=C(CC1SCCNC1=O)Nc1cccc(Cl)c1 (stereo unspecified) 6.89%
COc1cccc(CN2CCN(Cc3cc(OC)c(OC)cc3[N+](=O)[O-])CC2)c1 2.59%
COc1ccc(CCN2C(=O)CC(NNC(=O)c3ccc(F)cc3)C2=O)cc1OC (stereo unspecified) 4.71%
Cc1cc(C(=O)NNC(=O)c2ccc(F)cc2)c(C)s1 26.3%
Cc1nn(Cc2ccccc2)c(C)c1NC(=O)c1noc2c1CCc1ccccc1-2 15.8%
Cc1nc(Cl)c(C(=O)NCc2ccccc2)c(C)c1Cl -2.15%
CCOc1cccc(=O)c2c(C)n(-c3ccc(C(=O)O)cc3)c(C)c12 14.2%
O=C(CCCc1ccccc1)Nc1ccc2c(c1)OCCO2 9.47%
O=C(O)CC(NCc1ccco1)C(=O)OCCc1ccccc1 (stereo unspecified) 26.3%
Cc1cc(C)c2oc(=O)cc(CN3CCN(Cc4ccc5c(c4)OCO5)CC3)c2c1 4.31%
C[C@H]1NC(=O)[C@@]2(C)[C@@H](c3ccccc3)[C@H]3COc4ccccc4[C@H]3N2C1=O 15.3%
CCOC(=O)[C@H]1[C@H]2COc3ccc(Cl)cc3[C@@H]2N2C(=O)[C@H](C)NC(=O)[C@@]12C -1.43%
CC(=O)c1c(C)[nH]c(C(=O)CSc2nnc3ccccn23)c1C -0.324%
CC(=O)Oc1ccc2c(c1)OC(c1ccccc1)CC21CC(C)(C)NC(=S)N1 (stereo unspecified) 15.6%
C=CCC[C@H](Cc1ccc(F)cc1)C(=O)OC[C@@H](C)NC(=O)[C@H](CC=C)CC(=O)NCCO -6.43%
Nc1nc2n(n1)C(c1cccc(Br)c1)CC(c1ccccc1)N2 (stereo unspecified) 23%
CC(Oc1ccc2c(-c3ccccc3)cc(=O)oc2c1)C(=O)NCCCN1CCOCC1 (stereo unspecified) 12.1%
COc1ccccc1N1CCN(CC(=O)Nc2ccc3c(c2)OCCO3)CC1 12.1%
COc1cccc(CNC(=O)CN2C(=O)CCSc3ccc(S(=O)(=O)N4CCCC4)cc32)c1 -15.2%
Cc1ccc(NC(=S)NCCC2=CCCCC2)cc1 12.6%
O=C(NCc1ccccc1)c1ccc(CS(=O)(=O)c2ccccc2)o1 16.7%
CCC1CCCCN1Cc1nc2c(c(=O)n(C)c(=O)n2C)n1CCCc1ccccc1 (stereo unspecified) -2%
